Source: PubChem (National Center for Advancing Translational Sciences (NCATS))
This is a sample that favours compounds with a hit; in the whole collection about 10% have one here.
G9a inh – qHTS Assay for Inhibitors of Histone Lysine Methyltransferase G9a | Histone-lysine N-methyltransferase EHMT2 (Homo sapiens), Q96KQ7 | Potency, µM (doses to about 102 µM), actives largely listed as inhibitors | G9a H3K9 monomethylation, AlphaScreen, 2 h | 350,000 compounds, 8.8% hits; further: nearly all actives have a fitted effect of over 75% in size
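Chemiluminescent proximity detection of H3K9 monomethylation, read after 10 min bead incubation in the dark. Reaction: 20 nM G9a, 500 nM biotin-H3K9 peptide, 20 uM SAM cofactor, 2 h, room temperature, following 15 min enzyme-compound preincubation.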
JMJD2A Tudor – qHTS Assay for Inhibitors of JMJD2A-Tudor Domain. Lysine-specific demethylase 4A (Homo sapiens), O75164. AlphaScreen JMJD2A-Tudor / H3K4me3 peptide binding. Potency, µM (highest dose often 114 µM), actives largely listed as inhibitors. 390,000 compounds, 4.4% hits. AID 504339, 2011; further: nearly all actives have a fitted effect of over 50% in size
Target sequence (O75164 whole entry, looked up, the tested form may be a part): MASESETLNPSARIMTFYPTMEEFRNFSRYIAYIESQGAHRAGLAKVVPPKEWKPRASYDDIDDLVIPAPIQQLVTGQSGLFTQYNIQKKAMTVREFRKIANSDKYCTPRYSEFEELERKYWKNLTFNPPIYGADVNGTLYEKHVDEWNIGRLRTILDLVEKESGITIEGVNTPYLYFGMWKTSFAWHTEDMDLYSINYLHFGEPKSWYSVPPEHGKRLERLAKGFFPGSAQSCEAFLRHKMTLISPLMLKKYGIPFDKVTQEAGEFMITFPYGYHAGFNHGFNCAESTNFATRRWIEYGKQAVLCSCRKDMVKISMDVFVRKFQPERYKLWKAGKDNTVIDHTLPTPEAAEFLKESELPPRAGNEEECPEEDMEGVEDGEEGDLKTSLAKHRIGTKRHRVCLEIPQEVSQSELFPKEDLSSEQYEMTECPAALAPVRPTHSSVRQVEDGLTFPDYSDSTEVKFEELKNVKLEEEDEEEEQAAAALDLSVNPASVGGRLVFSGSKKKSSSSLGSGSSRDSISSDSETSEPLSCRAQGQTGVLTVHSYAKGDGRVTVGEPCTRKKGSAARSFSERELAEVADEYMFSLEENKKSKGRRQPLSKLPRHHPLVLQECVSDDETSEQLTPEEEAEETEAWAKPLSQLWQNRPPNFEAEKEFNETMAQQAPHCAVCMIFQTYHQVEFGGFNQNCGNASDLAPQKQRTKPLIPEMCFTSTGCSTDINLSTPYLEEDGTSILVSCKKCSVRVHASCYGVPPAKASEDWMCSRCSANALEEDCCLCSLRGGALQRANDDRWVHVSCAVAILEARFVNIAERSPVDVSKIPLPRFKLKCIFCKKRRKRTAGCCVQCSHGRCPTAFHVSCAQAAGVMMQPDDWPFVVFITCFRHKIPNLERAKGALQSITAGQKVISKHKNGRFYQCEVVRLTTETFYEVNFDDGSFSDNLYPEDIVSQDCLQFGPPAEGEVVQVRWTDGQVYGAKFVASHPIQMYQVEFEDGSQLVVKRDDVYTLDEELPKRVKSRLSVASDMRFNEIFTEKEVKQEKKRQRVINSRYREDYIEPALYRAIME
CtBP-E1A inh – qHTS Assay for Inhibitors of the CtBP/E1A Interaction; CtBP / adenovirus E1A interaction (AlphaScreen); AlphaScreen GST-E1A/His-CtBP binding, 1536-well; hits give low values; 340,000 compounds, 0.49% hits; activity change, % (concentration not given with the values); AID 651724, 2012; in the data active means activity change below about -65%; inconclusive means mostly about -30% to -63%
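Homogeneous bead-based format: GST-tagged E1A captured on glutathione donor beads, His-tagged CtBP on nickel acceptor beads; compounds precede bead addition by 2 h at 37 °C.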
Six1-Eya2 blk – qHTS Assay for Inhibitors of the Six1/Eya2 Interaction; Homeobox protein SIX1 (Homo sapiens) + Protein phosphatase EYA2 (Homo sapiens), …; AlphaScreen GST-Six1/His-Eya2 binding, biochemical; hits give low values; activity change, % (concentration not given with the values); 360,000 compounds, 0.56% hits; in the data active means activity change below about -65%; inconclusive means mostly about -30% to -63%
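Compounds are tested against tagged Six1 and Eya2 proteins bridged by glutathione donor and nickel acceptor beads; after a one-hour incubation at 37 °C without light, AlphaScreen emission is recorded.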
BAZ2B block – qHTS Assay for Inhibitors of BAZ2B | AlphaScreen BAZ2B-H3K14Ac peptide displacement | 360,000 compounds, 4.4% hits | Potency, µM (top dose mostly 114 µM), actives largely listed as inhibitors | Bromodomain adjacent to zinc finger domain protein 2B (Homo sapiens), Q9UIF8; further: nearly all actives have a fitted effect of over 60% in size
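Complex of BAZ2B and biotin-H3K14Ac (50 nM apiece) forms over 30 min at RT, then faces library compounds up to 110 uM for another 30 min; AlphaScreen beads added, 20 min dark incubation, luminescence read.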
HP1b binding inh – HTS for Inhibitors of HP1-beta Chromodomain Interactions with Methylated Histone Tails. Chromobox protein homolog 1 (Homo sapiens), P83916. AlphaScreen HP1-beta / biotin-H3K9me3 peptide binding. Potency, µM (titrated, usually from 114 µM), usual class: inhibitors. 390,000 compounds, 0.56% hits. AID 540317, 2011; further: nearly all actives have a fitted effect of over 70% in size
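AlphaScreen: HP1-beta (50 nM) preformed 30 min with biotin-H3(1-18)K9me3 peptide (50 nM) in PBS pH 7.4, 0.01% Tween-20. Compound added for 30 min at RT, then streptavidin donor/nickel chelate acceptor beads (10 ug/mL) for 30 min.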
Hits are given with their value; - = inactive; ? = inconclusive; . = not tested or not shown; [ ] = another dose, or the depositor's remark. Unless noted, the call rests on the fitted dose curve; in most records, active means well fitted inhibition curve with a large enough effect; inconclusive means small, poorly fitted or top-dose-only effect; inactive means no such curve, though single readings can be large or run the other way.

SMILES	G9a inh	JMJD2A Tudor	CtBP-E1A inh	Six1-Eya2 blk	BAZ2B block	HP1b binding inh
Cc1ccc(S(=O)(=O)NN2C(=O)/C(=C/c3ccccn3)SC2=S)cc1	39.8µM	-	-	-	-	-
COc1ccc(-c2nc(-c3ccccc3)c(-c3ccc(F)cc3)[nH]2)c(OC)c1C	?	?	.	.	25µM	-
Cc1cc(C)c2sc(N(Cc3cccnc3)C(=O)CCOc3ccccc3)nc2c1	-	-	.	.	-	-
COc1cccc(NC(=O)c2cn(C3CCCCC3)c(=O)c3c2c2ccccc2n3C)c1	-	-	.	.	-	-
CC(C)[C@H](NC(=O)c1ccccc1F)C(=O)NC1CCCCCCC1	.	-	-	-	.	-
CCc1ccc(NC(=O)CSc2nc(N)c(NC(=O)c3ccc(F)c(F)c3)c(=O)[nH]2)cc1	.	-	-	-	-	-
CCOCCCNC(=O)CNC(=S)N(Cc1ccc(C)cc1)Cc1ccco1	10µM	-	-	-	-	-
Cc1ccc(C)c(NC(=O)CCC(=O)N/N=C/c2cccnc2)c1	-[0.501 µM]	-	-	-	-	-
CN(CCCS(=O)(=O)[O-])c1ccc(/C=C/c2ccc3ccccc3[n+]2C)cc1	32µM	?	.	-	?	-
COC(=O)c1ccccc1NC(=O)C1=CC(c2cccs2)=NS(=O)(=O)N1C	-	-	?	-	-	-
COC(=O)c1ccc2c(=O)n(NC(C)=O)c(=S)[nH]c2c1	?	3.55µM	-	-	50.1µM	?
O=C(O)CCSCC(=O)c1ccc2c(c1)OCCO2	32µM	?	-	-	-	-
O=C(CSc1nc2ccccc2s1)NNC(=S)Nc1ccccc1	3.5µM	-	-	-	-	-
CCNC(=S)N/N=C(\C)c1ccco1	35.5µM	-	-	-	-	-
COc1ccc(CN2C(=O)CN(S(C)(=O)=O)CC2(C)C(=O)NC(C)C)cc1 (centres undefined)	.	.	-	-	.	.
Cc1ccccc1CSc1nc2cccnc2n1Cc1ccc(C(=O)NC2CC2)cc1	?	-	.	.	-	-
Cc1cc(C(=O)N2CCN(S(=O)(=O)c3ccccc3)CC2)c(C)o1	.	-	-	-	-	-
Cc1ccccc1NCc1cccn1-c1nnc(N2CCC(C)CC2)s1	-	-	.	.	-	-
CCc1ccc2[nH]c(=O)c(CN(CCCN3CCOCC3)C(=O)Nc3ccc(Cl)cc3)cc2c1	-	-	-	-	-	-
OC(c1ccc(F)c(F)c1)c1nc(-c2cccc(C(F)(F)F)c2)cs1 (centres undefined)	.	.	-	-	.	.
CC(C)(C)c1cc(NC(=O)C2(C)CCN2C(=O)C2(c3ccccc3)CC2)no1 (centres undefined)	.	.	-	-	.	.
CCOc1ccc(OCC)c(S(=O)(=O)NCc2ccccn2)c1	-	89µM	-	-	-	-
Cc1ccc(NC(=O)Cn2c(=O)n(CC3CCC(C(=O)NC(C)C)CC3)c(=O)c3sccc32)cc1 (centres undefined)	-	-	.	.	-	-
Cc1cc(O)c(/C=N/Nc2ccccc2)c(=O)o1	?	8.9µM	-	-	?	-
CCC(=O)N1c2ccc(S(=O)(=O)NCc3cccc(OC)c3)cc2CC1C (centres undefined)	-	-	.	.	.	-
SMILES	G9a inh	JMJD2A Tudor	CtBP-E1A inh	Six1-Eya2 blk	BAZ2B block	HP1b binding inh
O=C(NNC(=O)c1cccnc1)NC1CCCCC1	-	-	.	-	-	-
Cc1ccc(-n2c(SCC(=O)Nc3ccc4c(c3)OCCO4)nnc2-c2ccco2)cc1	-	-	-	-	?	-
COc1ccc(C(CNC(=O)C(=O)Nc2ccc3c(c2)OCO3)N2CCN(C)CC2)cc1 (centres undefined)	-	-	-	-	-	-
Cc1sc2ncnc(Sc3ccccc3C(=O)Nc3ccc(C#N)cc3)c2c1C	?	-	-	-	-	-
O=C1c2oc3ccc(Cl)cc3c(=O)c2C(c2ccccn2)N1CCCN1CCOCC1 (centres undefined)	20µM	-	-	-	?	-
C/C(=N\NC(=O)c1cccc(S(=O)(=O)N2CCOCC2)c1)c1ccc(C#N)cc1	40µM	-	-	-	?	-
CC(=O)N1CCc2cc(C(=O)CN3CCC(C)CC3)ccc21	18µM	-	-	-	-	-
COc1cccc(N=CNc2cccc(OC)c2)c1	.	50µM	-	-	.	-
CN1CCN(CC(=O)N2c3ccccc3Sc3ccccc32)CC1	-	-	.	-	-	-
COc1cccc(C(=O)N2CCCC(Nc3ccc(C)c(C)c3)C2)c1 (centres undefined)	22.4µM	?	-	-	?	-
CCC(C)n1c(-c2cccc(S(=O)(=O)N3CCOCC3)c2)n[nH]c1=S (centres undefined)	3.2µM	5.6µM	-	-	-	-
O=C(N=C1N=C2C=CC(Br)=CN2Cc2ccccc21)c1ccc([N+](=O)[O-])cc1[N+](=O)[O-]	50µM	?	-	-	-	-
O=C1C(Cc2ccccc2)C(c2ccccc2)N1c1ccccc1 (centres undefined)	-[12.7 µM]	-	-	-	-	-
c1ccc2sc(SN3CCOCC3)nc2c1	?	39.8µM	-	-	-	?
Clc1ccccc1-c1nnc2sc(-c3cccs3)nn12	35.5µM	-	-	-	-	-
COc1cc2ccccc2cc1C(=O)N(CCN(C)C)c1nc2c(F)cc(F)cc2s1	31.6µM	?	-	-	?	-
CCN(C(=O)CSc1nnc(C)n1Cc1ccccc1)C1CCS(=O)(=O)C1 (centres undefined)	25µM	-[11.4 µM]	.	-	-	-
CCOC(=O)C1CCC(CNCc2ccccc2C)CC1 (centres undefined)	50µM	-	-	-	-	-
CCO/C=C1/C(=O)N(c2ccc(OC)cc2)C(=O)c2ccccc21	25.1µM	-	.	-	-	-
O=C(CN1C(=O)NC2(CCCCC2)C1=O)Nc1ccc(N2CCCCC2)cc1	.	-	-	-	.	-
CCOC(=O)c1ccc(NC(=O)c2c(NCc3cccc(OC)c3OC)sc3c2CCC3)cc1	14µM	-	.	.	-	-
O=C(/C=C/c1ccco1)NCc1ccc2c(c1)OCO2	20µM	-	-	-	-	-
